# Results taken from PubChem BioAssay AID493168 (National Center for Advancing Translational Sciences (NCATS), 2011).
# Records with an inconclusive call do not appear. Where a call stands in place of a potency, no number is given. Active and inactive are the calls of the source. Calls come from the whole dose curve; as a rule, active = well fitted inhibition curve with a large enough effect; inconclusive = small, poorly fitted or top-dose-only effect, or effect the other way; inactive = flat fitted curve, though single readings scatter.
# Target: Ubiquitin carboxyl-terminal hydrolase 2 (Homo sapiens) (UniProt O75604)
# Experiment: Confirmation Assay for Inhibitors of Ubiquitin-specific Protease USP2a Using CHOP2 as the Reporter; note: nearly all actives have a fitted effect of over 55% in size
# Conditions: USP2 core, Ub-CHOP2 coupled reporter fluorescence; series mostly up to 38.3 µM
# Method in brief: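 Ub-CHOP2 cleavage coupled to reporter activation was read by fluorescence after 60 min at RT, with 25 nM final Ub-CHOP2 and substrate. Enzyme (10 nM final USP2 core) first sat 30 min with compound; data were normalized to NEM and fitted to concentration-response curves.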
# Potency is the fitted concentration of half-maximal effect.
# Ubiquitin carboxyl-terminal hydrolase 2 (Homo sapiens), sequence (O75604 whole entry, looked up): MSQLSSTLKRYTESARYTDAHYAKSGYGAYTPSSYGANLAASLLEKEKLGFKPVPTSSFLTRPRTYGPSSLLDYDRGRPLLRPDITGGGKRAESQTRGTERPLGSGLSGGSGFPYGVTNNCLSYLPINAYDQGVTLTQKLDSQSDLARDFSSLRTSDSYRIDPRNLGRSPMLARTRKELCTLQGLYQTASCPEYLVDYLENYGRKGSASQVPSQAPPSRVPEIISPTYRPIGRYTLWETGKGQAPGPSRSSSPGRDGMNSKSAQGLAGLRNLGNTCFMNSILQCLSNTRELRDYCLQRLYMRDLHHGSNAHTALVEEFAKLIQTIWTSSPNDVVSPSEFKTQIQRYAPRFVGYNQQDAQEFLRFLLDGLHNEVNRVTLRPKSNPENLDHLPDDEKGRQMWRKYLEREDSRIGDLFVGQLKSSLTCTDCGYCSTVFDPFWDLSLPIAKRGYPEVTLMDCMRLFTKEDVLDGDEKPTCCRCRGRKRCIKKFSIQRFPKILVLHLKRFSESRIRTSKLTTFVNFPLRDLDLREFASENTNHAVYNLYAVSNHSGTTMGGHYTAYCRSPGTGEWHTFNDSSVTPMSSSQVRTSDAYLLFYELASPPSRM
row,Structure (SMILES),Potency
1,Cc1ccc(C(=O)N(c2c(C)n(C)n(-c3ccccc3)c2=O)C(C)C)cc1,inactive
2,O=C(Nc1ccc2c(c1)OCO2)NC1(C(F)(F)F)Oc2ccccc2O1,inactive
3,CC1(C)CC(=O)C2=C(C1)N(Cc1ccco1)C(=O)NC2(C(F)(F)F)C(F)(F)F,inactive
4,O=C1Nc2ccc(S(=O)(=O)N3CCCCCC3)c3cccc1c23,inactive
5,CCNC(=S)N/N=C/c1cn(Cc2ccc(F)cc2)c2ccccc12,inactive
6,NC1=NC2(CCC(c3ccccc3)CC2)n2c(nc3ccccc32)N1 (stereo not given),inactive
7,CC(C)c1ccc(NC(=O)C(c2ccc3c(c2)OCO3)N2CCCCC2)cc1 (stereo not given),inactive
8,Cc1ccc(N2CN=c3s/c(=C\c4cccnc4)c(=O)n3C2)cc1,inactive
9,Cc1cc(C)cc(NC(=O)CSc2nc3c(c(=O)[nH]2)CN(Cc2ccc(F)cc2)CC3)c1,inactive
10,CCc1sc(/C=C(/C#N)C(N)=S)cc1[N+](=O)[O-],inactive
11,O=C1CS/C(=C/C(=O)c2ccccc2)N1,inactive
12,C=CC[C@H](CC(=O)N[C@H](CO)Cc1ccccc1)C(=O)N[C@@H](COC(=O)[C@@H](CC=C)CC(=O)OC(C)(C)C)Cc1c[nH]c2ccccc12,inactive
13,O=C(CC1Oc2ccccc2NC1=O)NCc1ccc(Cl)cc1 (stereo not given),inactive
14,Cn1c(=O)c(C(=O)Nc2ncccc2O)c(O)c2ccccc21,inactive
15,O=C(CCn1c(=O)c2ccccc2n(Cc2ccccc2)c1=O)NCc1ccc2c(c1)OCO2,inactive
16,CCC(C)NC(=O)C1CN(S(=O)(=O)c2ccccc2)CCN1S(=O)(=O)c1ccccc1 (stereo not given),inactive
17,O=C(CSc1nc2ccccc2[nH]1)Nc1ccc2c(c1)OCCO2,inactive
18,CCC(C)NC(=O)CSC1=Nc2ccccc2C2=NC(c3ccccc3)C(=O)N12 (stereo not given),inactive
19,CCOC(=O)c1ccc(NC(=O)C2=C(C)Nc3nc(CCCO)nn3C2c2cccc(C)c2)cc1 (stereo not given),inactive
20,O=C(CNC(=O)c1ccco1)Nc1ccc(S(=O)(=O)N2CCCC2)cc1,inactive

row,Structure (SMILES),Potency
1,COc1ccc(CCNC(=O)COC(=O)CNS(=O)(=O)c2ccc(SC)c([N+](=O)[O-])c2)cc1,inactive
2,O=C1c2ccccc2C(=O)N1CCC1=CCCCC1,inactive
3,Cc1ccc(NC(=O)CCC(=O)OC(C)C(=O)c2ccccc2)cc1 (stereo not given),inactive
4,COc1ccc(NC(=O)c2cc(-c3ccco3)nc3ccccc23)cc1S(=O)(=O)N1CCOCC1,18.5 µM (active)
5,COc1ccccc1N1CCN(c2cc(C)nc3nc(C)nn23)CC1,inactive
6,COc1cc(/C=C/[N+](=O)[O-])ccc1OCc1cccc(C(=O)O)c1,inactive
7,CNc1sc(C(=O)c2ccc(F)cc2)c(N)c1-c1nc2ccccc2s1,inactive
8,CCCOc1ccc(/C=C2\SC(=S)N(CC3CCCO3)C2=O)cc1 (stereo not given),inactive
9,Cc1cccc(NC(=O)NCc2ccc3c(c2)cc(C)n3C)c1,inactive
10,COc1ccc(C(=O)N/C(=C\c2cccs2)C(=O)N2CCN(C)CC2)cc1OC,inactive
11,CCC(C)(C)n1nnnc1C(c1ccc(C)cc1)N1CCCC1 (stereo not given),inactive
12,Cc1ccc2[nH]c(C)c(CCNC(=O)c3cc4cc([N+](=O)[O-])ccc4oc3=O)c2c1,inactive
13,CCOc1ccccc1C(=O)Nc1nnc(C(C)C)s1,inactive
14,O=C(O)C1CCN1C1CCCCC1 (stereo not given),inactive
15,Cc1onc(-c2ccccc2)c1C(=O)N1CCN(C)CC1,inactive
16,Nc1c(C(=O)NCC2CCCO2)sc2nc3c(c(-c4ccco4)c12)CC/C3=C\c1ccco1 (stereo not given),4.14 µM (active)
17,CCCNC(=O)CS(=O)Cc1nc(-c2ccccc2C)oc1C (stereo not given),inactive
18,Cn1c(=O)c(C(=O)Nc2ccccc2S(N)(=O)=O)c(O)c2ccccc21,14.7 µM (active)
19,CC(C)CCn1c(CN2CCN(C(=O)c3ccco3)CC2)nc2c1c(=O)n(C)c(=O)n2C,inactive
20,Cc1ccc(/C(N)=N/OC(=O)Oc2ccccc2)cc1,inactive
